# Where “and” joins values, the source holds several entries; their conditions need not be identical. Equal entries are not always repeated. Where two headings read alike, the source gives them in different places.
# Assays:
# BLK = conditions: concentration: 1 μM, replicates: in singlicate, n = 1
# BMPR1A = conditions: concentration: 1 μM, replicates: in singlicate, n = 1
# BMPR1B = conditions: concentration: 1 μM, replicates: in singlicate; n = 1
# BMPR2 = conditions: concentration: 1 μM, replicates: in singlicate, n = 1
# BMX = conditions: concentration: 1 μM, replicates: in singlicate, n = 1
# BRAF = conditions: concentration: 1 μM, replicates: in singlicate, n = 1
# BRK = test system: T1, BRK; conditions: concentration: 1 μM, replicates: in singlicate, n = 1
# T1 construct: gene PTK6
# BRSK1 = conditions: concentration: 1 μM, replicates: in singlicate, n = 1
# BRSK2 = conditions: concentration: 1 μM, replicates: in singlicate, n = 1
# BTK = conditions: concentration: 1 μM, replicates: in singlicate, n = 1
# BUB1 = conditions: concentration: 1 μM, replicates: in singlicate, n = 1
# CAMK1B = conditions: concentration: 1 μM, replicates: in singlicate, n = 1
# CAMK1D = conditions: concentration: 1 μM, replicates: in singlicate, n = 1
# CAMK1G = conditions: concentration: 1 μM, replicates: in singlicate, n = 1
# CAMK1 = conditions: concentration: 1 μM, replicates: in singlicate, n = 1
# CAMK2A = conditions: concentration: 1 μM, replicates: in singlicate; n = 1
# CAMK2B = conditions: concentration: 1 μM, replicates: in singlicate; n = 1
# CAMK2D = conditions: concentration: 1 μM, replicates: in singlicate, n = 1
# CAMK2G = conditions: concentration: 1 μM, replicates: in singlicate, n = 1
# CAMK4 = conditions: concentration: 1 μM, replicates: in singlicate, n = 1
# 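Also: KINOMEscan kinase panel screen.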
smiles,measurement,setting,value
CN(C(=O)c1ccc(-c2cc(-c3c[nH]nc3-c3ccccn3)ccn2)cc1)C1CCOCC1 [GW810083],%Inh,BLK,22%
same,%Inh,BMPR1A,0%
same,%Inh,BMPR1B,0%
same,%Inh,BMPR2,24%
same,%Inh,BMX,0%
same,%Inh,BRAF,0%
same,%Inh,BRK,4%
same,%Inh,BRSK1,3%
same,%Inh,BRSK2,8%
same,%Inh,BTK,16%
same,%Inh,BUB1,0%
same,%Inh,CAMK1B,41%
same,%Inh,CAMK1D,20%
same,%Inh,CAMK1G,0%
same,%Inh,CAMK1,0%
same,%Inh,CAMK2A,0%
same,%Inh,CAMK2B,0%
same,%Inh,CAMK2D,0%
same,%Inh,CAMK2G,17%
same,%Inh,CAMK4,20%
C[C@@H](Oc1cc(-n2cnc3ccc(NC(=O)NC(C)(C)C)cc32)sc1C(N)=O)c1ccccc1Cl [GSK346294],%Inh,BLK,0%
same,%Inh,BMPR1A,0%
same,%Inh,BMPR1B,0%
same,%Inh,BMPR2,5%
same,%Inh,BMX,22%
same,%Inh,BRAF,0%
same,%Inh,BRK,17%
same,%Inh,BRSK1,10%
same,%Inh,BRSK2,15%
same,%Inh,BTK,6%
same,%Inh,BUB1,35%
same,%Inh,CAMK1B,32%
same,%Inh,CAMK1D,19%
same,%Inh,CAMK1G,2%
same,%Inh,CAMK1,11%
same,%Inh,CAMK2A,9%
same,%Inh,CAMK2B,0%
same,%Inh,CAMK2D,18%
same,%Inh,CAMK2G,23%
same,%Inh,CAMK4,3%
Cc1ccc(C(=O)NCC(N)=O)cc1-n1c(C)cc(OCc2ccc(F)cc2F)c(Br)c1=O,%Inh,BLK,14%
same,%Inh,BMPR1A,2%
same,%Inh,BMPR1B,0%
same,%Inh,BMPR2,0%
same,%Inh,BMX,24%
same,%Inh,BRAF,0%
same,%Inh,BRK,23%
same,%Inh,BRSK1,11%
same,%Inh,BRSK2,39%
same,%Inh,BTK,0%
same,%Inh,BUB1,0%
same,%Inh,CAMK1B,10%
same,%Inh,CAMK1D,36%
same,%Inh,CAMK1G,0%
same,%Inh,CAMK1,44%
same,%Inh,CAMK2A,9%
same,%Inh,CAMK2B,1%
same,%Inh,CAMK2D,0%
same,%Inh,CAMK2G,0%
same,%Inh,CAMK4,26%
[2H]C([2H])(c1cccc(C(F)(F)F)c1C)n1ccn2c(=O)nc(N3CCOCC3)cc12 [GSK2336394],%Inh,BLK,25%
same,%Inh,BMPR1A,1%
same,%Inh,BMPR1B,0%
same,%Inh,BMPR2,0%
same,%Inh,BMX,9%
same,%Inh,BRAF,44%
same,%Inh,BRK,18%
same,%Inh,BRSK1,7%
same,%Inh,BRSK2,0%
same,%Inh,BTK,0%
same,%Inh,BUB1,52%
same,%Inh,CAMK1B,26%
same,%Inh,CAMK1D,0%
same,%Inh,CAMK1G,0%
same,%Inh,CAMK1,0%
same,%Inh,CAMK2A,0%
same,%Inh,CAMK2B,0%
same,%Inh,CAMK2D,7%
same,%Inh,CAMK2G,3%
same,%Inh,CAMK4,16%
Cc1cccc(-c2nc(Nc3ccc4ncsc4c3)c3ccccc3n2)n1 [GW867588],%Inh,BLK,11%
same,%Inh,BMPR1A,0%
same,%Inh,BMPR1B,0%
same,%Inh,BMPR2,15%
same,%Inh,BMX,0%
same,%Inh,BRAF,7%
same,%Inh,BRK,0%
same,%Inh,BRSK1,0%
same,%Inh,BRSK2,0%
same,%Inh,BTK,0%
same,%Inh,BUB1,47%
same,%Inh,CAMK1B,21%
same,%Inh,CAMK1D,14%
same,%Inh,CAMK1G,0%
same,%Inh,CAMK1,26%
same,%Inh,CAMK2A,0%
same,%Inh,CAMK2B,0%
same,%Inh,CAMK2D,2%
same,%Inh,CAMK2G,9%
same,%Inh,CAMK4,0%
Nc1nc(-c2ccc3c(N)n[nH]c3c2)cc(N2CCCC2)n1 [GSK2227430],%Inh,BLK,7%
same,%Inh,BMPR1A,0%
same,%Inh,BMPR1B,0%
same,%Inh,BMPR2,0%
same,%Inh,BMX,1%
same,%Inh,BRAF,0%
same,%Inh,BRK,20%
same,%Inh,BRSK1,0%
same,%Inh,BRSK2,0%
same,%Inh,BTK,0%
same,%Inh,BUB1,30%
same,%Inh,CAMK1B,3%
same,%Inh,CAMK1D,20%
same,%Inh,CAMK1G,0%
same,%Inh,CAMK1,25%
same,%Inh,CAMK2A,0%
same,%Inh,CAMK2B,0%
same,%Inh,CAMK2D,0%
same,%Inh,CAMK2G,21%
same,%Inh,CAMK4,0%
O=C1Cc2cc(Nc3nc(NCc4cccc(S(=O)(=O)C(F)(F)F)c4)ncc3C(F)(F)F)ccc2N1,%Inh,BLK,1%
same,%Inh,BMPR1A,0%
same,%Inh,BMPR1B,18%
same,%Inh,BMPR2,19%
same,%Inh,BMX,0%
same,%Inh,BRAF,1%
same,%Inh,BRK,0%
same,%Inh,BRSK1,3%
same,%Inh,BRSK2,0%
same,%Inh,BTK,0%
same,%Inh,BUB1,34%
same,%Inh,CAMK1B,11%
same,%Inh,CAMK1D,0%
same,%Inh,CAMK1G,2%
same,%Inh,CAMK1,0%
same,%Inh,CAMK2A,0%
same,%Inh,CAMK2B,0%
same,%Inh,CAMK2D,5%
same,%Inh,CAMK2G,8%
same,%Inh,CAMK4,4%
N#Cc1ccc(-c2cc(-c3c[nH]nc3-c3ccccn3)ccn2)cc1 [GW693028],%Inh,BLK,17%
same,%Inh,BMPR1A,0%
same,%Inh,BMPR1B,15%
same,%Inh,BMPR2,6%
same,%Inh,BMX,5%
same,%Inh,BRAF,11%
same,%Inh,BRK,30%
same,%Inh,BRSK1,0%
same,%Inh,BRSK2,0%
same,%Inh,BTK,0%
same,%Inh,BUB1,34%
same,%Inh,CAMK1B,3%
same,%Inh,CAMK1D,1%
same,%Inh,CAMK1G,0%
same,%Inh,CAMK1,1%
same,%Inh,CAMK2A,0%
same,%Inh,CAMK2B,1%
same,%Inh,CAMK2D,0%
same,%Inh,CAMK2G,13%
same,%Inh,CAMK4,0%
CC(C)(CN)c1nc(-c2ccc(Cl)c(O)c2)c(-c2ccncc2)[nH]1.O=C(O)C(F)(F)F [SB-477794],%Inh,BLK; 1 µM,98.2% and 98%
same,%Inh,BMPR1A; 1 µM,37% and 47%
same,%Inh,BMPR1B,99.9%
same,%Inh,BMPR2; 1 µM,32% and 33%
same,%Inh,BMX; 1 µM,0% and 40%
same,%Inh,BRAF; 1 µM,97.8% and 98.5%
same,%Inh,BRK; 1 µM,99.7% and 99.6%
same,%Inh,BRSK1; 1 µM,0% and 20%
same,%Inh,BRSK2; 1 µM,0% and 22%
same,%Inh,BTK; 1 µM,43% and 71%
same,%Inh,BUB1; 1 µM,100% and 98.2%
same,%Inh,CAMK1B; 1 µM,24% and 3%
same,%Inh,CAMK1D; 1 µM,10% and 9%
same,%Inh,CAMK1G,0%
same,%Inh,CAMK1; 1 µM,19% and 13%
same,%Inh,CAMK2A,0%
same,%Inh,CAMK2B,0%
same,%Inh,CAMK2D; 1 µM,11% and 0%
same,%Inh,CAMK2G; 1 µM,0% and 17%
same,%Inh,CAMK4,0%
c1ccc(-c2cc(-c3c[nH]nc3-c3ccccn3)ccn2)cc1 [GW576604],%Inh,BLK,37%
same,%Inh,BMPR1A,1%
same,%Inh,BMPR1B,0%
same,%Inh,BMPR2,4%
same,%Inh,BMX,3%
same,%Inh,BRAF,0%
same,%Inh,BRK,0%
same,%Inh,BRSK1,0%
same,%Inh,BRSK2,0%
same,%Inh,BTK,0%
same,%Inh,BUB1,34%
same,%Inh,CAMK1B,10%
same,%Inh,CAMK1D,14%
same,%Inh,CAMK1G,0%
same,%Inh,CAMK1,14%
same,%Inh,CAMK2A,0%
same,%Inh,CAMK2B,0%
same,%Inh,CAMK2D,10%
same,%Inh,CAMK2G,30%
same,%Inh,CAMK4,0%
Cl.Cl.Cl.Fc1ccc(-c2ncn(C3CCNCC3)c2-c2ccnc(Nc3ccccc3)n2)cc1 [SB-238039],%Inh,BLK; 1 µM,56% and 27%
same,%Inh,BMPR1A,0%
same,%Inh,BMPR1B,0%
same,%Inh,BMPR2; 1 µM,42% and 11%
same,%Inh,BMX,0%
same,%Inh,BRAF; 1 µM,19% and 0%
same,%Inh,BRK; 1 µM,0% and 19%
same,%Inh,BRSK1; 1 µM,0% and 29%
same,%Inh,BRSK2; 1 µM,7% and 9%
same,%Inh,BTK; 1 µM,0% and 9%
same,%Inh,BUB1; 1 µM,88% and 65%
same,%Inh,CAMK1B; 1 µM,0% and 42%
same,%Inh,CAMK1D; 1 µM,0% and 9%
same,%Inh,CAMK1G; 1 µM,9% and 0%
same,%Inh,CAMK1; 1 µM,7% and 0%
same,%Inh,CAMK2A,0%
same,%Inh,CAMK2B,0%
same,%Inh,CAMK2D,0%
same,%Inh,CAMK2G,0%
same,%Inh,CAMK4; 1 µM,18% and 26%
COc1ccc(S(=O)(=O)NC2CCN(c3cc(C)nc(Nc4cccc(C#N)c4)n3)CC2)cc1.O=C(O)C(F)(F)F [GSK1653539],%Inh,BLK,25%
same,%Inh,BMPR1A,0%
same,%Inh,BMPR1B,0%
same,%Inh,BMPR2,0%
same,%Inh,BMX,3%
same,%Inh,BRAF,0%
same,%Inh,BRK,0%
same,%Inh,BRSK1,0%
same,%Inh,BRSK2,0%
same,%Inh,BTK,0%
same,%Inh,BUB1,0%
same,%Inh,CAMK1B,1%
same,%Inh,CAMK1D,17%
same,%Inh,CAMK1G,0%
same,%Inh,CAMK1,0%
same,%Inh,CAMK2A,0%
same,%Inh,CAMK2B,0%
same,%Inh,CAMK2D,6%
same,%Inh,CAMK2G,11%
same,%Inh,CAMK4,0%
Cn1ccc2ncnc(Oc3ccc(NC(=O)Nc4ccncc4)c(Cl)c3)c21,%Inh,BLK,0%
same,%Inh,BMPR1A,1%
same,%Inh,BMPR1B,0%
same,%Inh,BMPR2,20%
same,%Inh,BMX,0%
same,%Inh,BRAF,0%
same,%Inh,BRK,0%
same,%Inh,BRSK1,0%
same,%Inh,BRSK2,0%
same,%Inh,BTK,0%
same,%Inh,BUB1,11%
same,%Inh,CAMK1B,0%
same,%Inh,CAMK1D,0%
same,%Inh,CAMK1G,0%
same,%Inh,CAMK1,0%
same,%Inh,CAMK2A,0%
same,%Inh,CAMK2B,0%
same,%Inh,CAMK2D,0%
same,%Inh,CAMK2G,0%
same,%Inh,CAMK4,7%
Cc1nnc(-c2ccc3occ(-c4ccc(C(C)O)cc4)c3c2)o1 (stereo not drawn),%Inh,BLK,2%
same,%Inh,BMPR1A,2%
same,%Inh,BMPR1B,23%
same,%Inh,BMPR2,2%
same,%Inh,BMX,44%
same,%Inh,BRAF,1%
same,%Inh,BRK,0%
same,%Inh,BRSK1,10%
same,%Inh,BRSK2,13%
same,%Inh,BTK,0%
same,%Inh,BUB1,9%
same,%Inh,CAMK1B,0%
same,%Inh,CAMK1D,0%
same,%Inh,CAMK1G,0%
same,%Inh,CAMK1,12%
same,%Inh,CAMK2A,3%
same,%Inh,CAMK2B,0%
same,%Inh,CAMK2D,6%
same,%Inh,CAMK2G,11%
same,%Inh,CAMK4,0%
Nc1nccc(-c2c(-c3ccc(F)cc3)ncn2C2CCN(CC(F)(F)F)CC2)n1 [SB-236560],%Inh,BLK,0%
same,%Inh,BMPR1A,0%
same,%Inh,BMPR1B,0%
same,%Inh,BMPR2,45%
same,%Inh,BMX,0%
same,%Inh,BRAF,0%
same,%Inh,BRK,0%
same,%Inh,BRSK1,40%
same,%Inh,BRSK2,0%
same,%Inh,BTK,37%
same,%Inh,BUB1,49%
same,%Inh,CAMK1B,80%
same,%Inh,CAMK1D,0%
same,%Inh,CAMK1G,2%
same,%Inh,CAMK1,0%
same,%Inh,CAMK2A,0%
same,%Inh,CAMK2B,0%
same,%Inh,CAMK2D,0%
same,%Inh,CAMK2G,93.3%
same,%Inh,CAMK4,11%
